Where “and” joins values, the source holds several entries; their conditions need not be identical. Equal values may be shown once. Measured potencies and affinities stand elsewhere.

The subject of one assay is Klebsiella pneumoniae. To be noted: Concentration 20 uM, ASSAY_TEST Inhibition of Bacterial Growth, detection method Absorption (OD600), MEDIA CAMHB, plate type 384well, NBS, CORNING #3640, time 18 hr.
The test system of a further assay is Candida albicans. To be noted: 20 µM.
The next assay deals with Cryptococcus neoformans. To be noted: Concentration 20 uM, ASSAY_TEST Inhibition of Fungal Growth, detection method Resazurin, Absorption (OD600-OD570), plate type 384well, NBS, CORNING #3640. In general terms: The colour change of resazurin is a common sign of viable cells or microbes.

Regarding `COc1ccc([C@@H]2Sc3ccccc3N(CCN(C)C)C(=O)[C@@H]2OC(C)=O)cc1.Cl` [DILTIAZEM HYDROCHLORIDE], the Inhibition turned out to be 11.57% in the assay on Klebsiella pneumoniae, 4.02% with Candida albicans and 1.8% in the assay with Cryptococcus neoformans.

With `Cc1cnc(C(=O)NCCc2ccc(S(=O)(=O)NC(=O)NC3CCCCC3)cc2)cn1` [GLIPIZIDE], the values for the Inhibition in the assay with Klebsiella pneumoniae, in the assay on Candida albicans and in the assay with Cryptococcus neoformans were 8.44%, 3.06% and -1.88%, respectively.

Turning to `OCc1cccnc1` [NICOTINYL ALCOHOL], the Inhibition was 6.16% in the assay on Klebsiella pneumoniae, 2.84% in the assay with Candida albicans and -7.14% with Cryptococcus neoformans.

For the compound `CN1CCN(C2=Nc3ccccc3Oc3ccc(Cl)cc32)CC1.O=C(O)CCC(=O)O` [LOXAPINE SUCCINATE], the Inhibition with Klebsiella pneumoniae is 7.32%; in the assay with Candida albicans, 2.62%; with Cryptococcus neoformans, -0.59%.

As for `CNCCCC12CCC(c3ccccc31)c1ccccc12.Cl` [MAPROTILINE HYDROCHLORIDE], the Inhibition with Klebsiella pneumoniae was 10.44%; in the assay on Candida albicans, 3.58%; in the assay on Cryptococcus neoformans it was -10.89%.

As to `Nc1nc(N)nc(-c2cc(Cl)ccc2Cl)n1.O=C(O)/C=C\C(=O)O` [IRSOGLADINE MALEATE], the Inhibition with Klebsiella pneumoniae was 5.85%; in the assay on Candida albicans it was 2.42%; with Cryptococcus neoformans it was -1.72%.

For the compound `Cc1cccc(CN2CCN(C(c3ccccc3)c3ccc(Cl)cc3)CC2)c1.Cl.Cl` (stereo not given), the Inhibition is 10.89% with Klebsiella pneumoniae, 1.13% in the assay with Candida albicans and -13% in the assay with Cryptococcus neoformans.

For `CN[C@@H]1[C@H](O)[C@H](NC)[C@H]2O[C@@]3(O)C(=O)C[C@@H](C)O[C@H]3O[C@@H]2[C@H]1O.Cl.Cl.Cl.O.O.O`, the Inhibition is 37.26% in the assay on Klebsiella pneumoniae, 2.22% with Candida albicans and -1.83% with Cryptococcus neoformans.

As for `CCCc1nc2c(C)cc(-c3nc4ccccc4n3C)cc2n1Cc1ccc(-c2ccccc2C(=O)O)cc1`, the values for the Inhibition with Klebsiella pneumoniae, with Candida albicans and in the assay on Cryptococcus neoformans were 15%, 1.9% and -31%, respectively.

Turning to `CC(C)(C)NC[C@H](O)COc1nsnc1N1CCOCC1.O=C(O)/C=C\C(=O)O` [TIMOLOL MALEATE], the Inhibition was 6.73% with Klebsiella pneumoniae, -1.73% with Candida albicans and -3.81% in the assay with Cryptococcus neoformans.

As to `CCN(CC)CCNC(=O)c1ccc(N)cc1.Cl` [PROCAINAMIDE HYDROCHLORIDE], the Inhibition is -3.79% in the assay on Klebsiella pneumoniae, 0.33% with Candida albicans and 3.84% in the assay on Cryptococcus neoformans.

Turning to `CN(C/C=C/C#CC(C)(C)C)Cc1cccc2ccccc12.Cl` [TERBINAFINE HYDROCHLORIDE], the values for the Inhibition in the assay on Klebsiella pneumoniae, in the assay with Candida albicans and in the assay on Cryptococcus neoformans were 11.69%, 32.9% and 35.41%, respectively.

Turning to `C[C@@H]1C[C@H]2[C@@H]3CCC4=CC(=O)C=C[C@]4(C)[C@@]3(F)[C@@H](O)C[C@]2(C)[C@@]1(O)C(=O)CO` [DEXAMETHASONE], the Inhibition in the assay with Klebsiella pneumoniae (20 µM) was -0.78% and 2.8%; in the assay on Candida albicans, 1.68% and 4.41%; with Cryptococcus neoformans (20 µM), -1.2% and -1.22%.

Regarding `CC(Cc1ccc(O)c(O)c1)(NN)C(=O)O.O` (stereo not given), the Inhibition with Klebsiella pneumoniae was 11.66%; in the assay with Candida albicans, 2.35%; in the assay on Cryptococcus neoformans, -6.03%.

Consider `COC(=O)CCc1ccc(OCC(O)CNC(C)C)cc1.Cl` (stereo not given) [ESMOLOL HYDROCHLORIDE], for which the Inhibition was 3.48% in the assay on Klebsiella pneumoniae, 1.99% in the assay with Candida albicans and -7.33% in the assay with Cryptococcus neoformans.

For the compound `CC(=O)Nc1nnc(S(N)(=O)=O)s1` [ACETAZOLAMIDE], the Inhibition in the assay on Klebsiella pneumoniae is 10.3%; with Candida albicans, 4.56%; with Cryptococcus neoformans, -2.97%.

Turning to `CCCCC(=O)N(Cc1ccc(-c2ccccc2-c2nnn[nH]2)cc1)[C@H](C(=O)O)C(C)C`, the Inhibition was 7.53% in the assay on Klebsiella pneumoniae, 3.96% in the assay on Candida albicans and -1.97% in the assay on Cryptococcus neoformans.

Consider `Br.Br.O=C1CC2(CCCC2)CC(=O)N1CCNCC1COc2ccccc2O1` (stereo not given), for which the values for the Inhibition with Klebsiella pneumoniae, in the assay on Candida albicans and with Cryptococcus neoformans were 12.27%, 3.99% and -1.27%, respectively.

Regarding `CNNCc1ccc(C(=O)NC(C)C)cc1.Cl` [PROCARBAZINE HYDROCHLORIDE], the Inhibition was 8% in the assay with Klebsiella pneumoniae, 2.55% with Candida albicans and -6.46% with Cryptococcus neoformans.

Regarding `C[C@@H]1C[C@H]2[C@@H]3C[C@H](F)C4=CC(=O)C(Cl)=C[C@]4(C)[C@@]3(F)[C@@H](O)C[C@]2(C)[C@@]1(O)C(=O)CO` [HALOMETASONE], the Inhibition in the assay with Klebsiella pneumoniae is 3.82%; with Candida albicans, -0.05%; in the assay on Cryptococcus neoformans it was -4.6%.

For the compound `CNCC(O)c1ccc(O)c(O)c1` (stereo not given) [RACEPINEPHRINE], the Inhibition in the assay with Klebsiella pneumoniae is 12.35%; in the assay with Candida albicans it was 4.12%; in the assay on Cryptococcus neoformans, -0.68%.

Regarding `CNCCCCOc1ccccc1Cc1ccccc1.Cl`, the values for the Inhibition with Klebsiella pneumoniae, in the assay with Candida albicans and with Cryptococcus neoformans were 18.69%, 1.66% and -8.24%, respectively.

With `C[C@H]1C[C@@H]2[C@H]([C@@H](O)C[C@@]3(C)[C@H]2CC[C@]3(O)C(=O)CO)[C@@]2(C)C=CC(=O)C=C12` [METHYLPREDNISOLONE], the Inhibition with Klebsiella pneumoniae is 20.28%; with Candida albicans, 2.95%; in the assay on Cryptococcus neoformans it was -7.56%.

`CC(C)NCC(O)COc1ccc(CCOCC2CC2)cc1.Cl` (stereo not given) [BETAXOLOL HYDROCHLORIDE]: the Inhibition in the assay on Klebsiella pneumoniae was 15.59%; in the assay with Candida albicans it was 2.88%; in the assay on Cryptococcus neoformans it was -9.53%.

For the compound `CC1(C)O[C@@H]2C[C@H]3[C@@H]4CCC5=CC(=O)C=C[C@]5(C)[C@@]4(F)[C@@H](O)C[C@]3(C)[C@]2(C(=O)CO)O1` [TRIAMCINOLONE ACETONIDE], the Inhibition is 14.59% in the assay with Klebsiella pneumoniae, 0.96% with Candida albicans and -5.82% with Cryptococcus neoformans.

For orientation: Inhibition means the relative decrease from the control value, in per cent.

These data come from ChEMBL document CHEMBL4513141, “CO-ADD screening of NIH (USA) - Clinical Collection” (2021).
